Drawing on PubChem BioAssay, this text covers growth inhibition, inhibition and outcome for 18 compounds.

Test [1] can be described thus: antimalarial activity against Dd2 strain (AID 2302;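 active means growth inhibition above 50% at the single 2 µM test dose, taken to imply half-maximal potency below 2 µM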;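 further: 0% = DMSO untreated growth and 100% = chloroquine plus artemisinin killed control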). Conditions: P. falciparum Dd2 in RBCs, LDH growth readout, 72 h; at 2 µM; hits give high values.
A short description of test [2]: HepG2 cytotoxicity, primary screen, cytotoxicity control for P. falciparum antimalarial project, cell-based, ATP luminescence (AID 2303;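 active means inhibition above 50%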;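 further: 0% = DMSO wells and 100% = digitonin-killed cells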). Conditions: HepG2 viability, 24-48 h, at 10 µM, hits give high values.
For test [3], the target named is L-lactate dehydrogenase (Plasmodium falciparum (isolate CDC / Honduras)) (UniProt Q27743). The test is described as follows: PfLDH activity inhibition – cell lysate, 3D7 strain, counter-screen for P. falciparum growth inhibition project (AID 2304).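 Further: 0% = vehicle and 100% = reference inhibitor.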 Conditions: P. falciparum 3D7 crude extract, LDH APAD/NBT absorbance; at 2 µM; hits give high values. A general note: Counterscreens check selectivity or assay interference.
L-lactate dehydrogenase (Plasmodium falciparum (isolate CDC / Honduras)), sequence (Q27743 whole entry, looked up): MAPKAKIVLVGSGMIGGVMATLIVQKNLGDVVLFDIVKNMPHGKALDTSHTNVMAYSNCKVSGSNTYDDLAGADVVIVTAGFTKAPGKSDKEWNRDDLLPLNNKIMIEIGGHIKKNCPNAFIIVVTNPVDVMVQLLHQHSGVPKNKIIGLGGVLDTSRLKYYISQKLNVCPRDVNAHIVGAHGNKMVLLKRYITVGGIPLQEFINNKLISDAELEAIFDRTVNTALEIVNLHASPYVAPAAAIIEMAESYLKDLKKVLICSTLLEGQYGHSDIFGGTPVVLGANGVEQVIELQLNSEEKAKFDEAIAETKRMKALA

A short description of test [4]: inhibition of 3D7 malaria parasite growth – strain 3D7 (AID 2306).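 Further: 0% = DMSO wells and 100% = chloroquine plus artemisinin control wells.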 The following applies: P. falciparum 3D7 erythrocytic growth, LDH absorbance, 72 h; at 2 µM; hits give high values.
In test [5] the target is Calcium-dependent protein kinase 1 (Plasmodium falciparum (isolate 3D7)) (UniProt P62344). The experiment in a line: PfCDPK1 kinase inhibitors, biochemical, TCAMS library (AID 1159585; cut-off not given, nearly all actives have IC50 up to about 0.98 µM;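 further: inhibitors leave more ATP so luminescence rises with inhibition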). The following applies: recombinant PfCDPK1, Kinase-Glo ATP depletion luminescence. (In general: In Kinase-Glo more light means more ATP remaining.)
Calcium-dependent protein kinase 1 (Plasmodium falciparum (isolate 3D7)), sequence (P62344 whole entry, looked up): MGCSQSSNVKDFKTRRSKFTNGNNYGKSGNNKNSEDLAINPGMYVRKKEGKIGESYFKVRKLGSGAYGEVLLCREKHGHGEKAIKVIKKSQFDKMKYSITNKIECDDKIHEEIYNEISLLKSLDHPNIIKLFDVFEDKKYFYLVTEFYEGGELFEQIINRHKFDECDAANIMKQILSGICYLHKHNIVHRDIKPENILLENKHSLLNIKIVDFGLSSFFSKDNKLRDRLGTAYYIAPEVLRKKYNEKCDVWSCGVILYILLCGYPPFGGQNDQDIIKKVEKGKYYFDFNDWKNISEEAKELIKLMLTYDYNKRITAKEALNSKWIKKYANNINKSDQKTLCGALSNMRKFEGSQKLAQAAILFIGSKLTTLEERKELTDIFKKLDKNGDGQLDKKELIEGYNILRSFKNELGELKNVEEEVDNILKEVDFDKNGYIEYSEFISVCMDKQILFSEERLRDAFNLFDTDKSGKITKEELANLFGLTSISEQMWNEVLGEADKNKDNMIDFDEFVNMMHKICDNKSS
Test [6] addresses Plasmodium falciparum protein kinase 6 (PK6, PF3D7_1337100) (UniProt Q8IDW1). The experiment in a line: PfPK6 kinase inhibitors, biochemical, TCAMS library (AID 1159586). The following applies: recombinant PfPK6, Kinase-Glo ATP depletion luminescence.
Test [7] has as its target Protein kinase 7 (PK7), Plasmodium falciparum 3D7 (PF3D7_0213400) (UniProt Q7YTF7). The experiment in a line: inhibition of Plasmodium PK7 catalytic activity – biochemical, TCAMS antimalarial set, Kinase-Glo luminescence (AID 1159587). The following applies: recombinant PfPK7, Kinase-Glo ATP depletion luminescence.
Test [8] concerns the target Calcium-dependent protein kinase 4 (Plasmodium falciparum (isolate 3D7)) (UniProt Q8IBS5). The test is described as follows: PfCDPK4 kinase inhibitors, biochemical, TCAMS library (AID 1159588; cut-off not given, nearly all actives have IC50 up to about 0.91 µM). Conditions: recombinant PfCDPK4, Kinase-Glo ATP depletion luminescence.

Values without a mark were called inactive. For part of these data: Measured potencies and affinities stand elsewhere. Activity calls are given as the source filed them. Unless noted, how the calls were made is not given here.

Protein kinase 7 (PK7), Plasmodium falciparum 3D7 (PF3D7_0213400), sequence (Q7YTF7 1-343): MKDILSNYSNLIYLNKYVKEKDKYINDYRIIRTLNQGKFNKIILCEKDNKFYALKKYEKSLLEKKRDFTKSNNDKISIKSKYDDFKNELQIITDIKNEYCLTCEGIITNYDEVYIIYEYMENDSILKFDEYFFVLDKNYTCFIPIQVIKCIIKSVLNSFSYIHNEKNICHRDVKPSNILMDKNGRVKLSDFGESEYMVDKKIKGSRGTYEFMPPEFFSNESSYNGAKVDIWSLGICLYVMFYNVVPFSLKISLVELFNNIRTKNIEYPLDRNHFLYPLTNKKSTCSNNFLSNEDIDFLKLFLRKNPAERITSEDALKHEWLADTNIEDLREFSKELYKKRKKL
Plasmodium falciparum protein kinase 6 (PK6, PF3D7_1337100), sequence (Q8IDW1 1-305): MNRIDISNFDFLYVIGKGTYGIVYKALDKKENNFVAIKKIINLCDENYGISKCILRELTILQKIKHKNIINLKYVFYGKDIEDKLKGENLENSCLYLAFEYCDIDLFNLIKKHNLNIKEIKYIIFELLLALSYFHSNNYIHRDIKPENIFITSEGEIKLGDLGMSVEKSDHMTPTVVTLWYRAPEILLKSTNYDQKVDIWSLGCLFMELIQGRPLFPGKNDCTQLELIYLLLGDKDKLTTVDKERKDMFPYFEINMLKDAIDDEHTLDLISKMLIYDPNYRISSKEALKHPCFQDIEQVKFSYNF
Calcium-dependent protein kinase 4 (Plasmodium falciparum (isolate 3D7)), sequence (Q8IBS5 whole entry, looked up): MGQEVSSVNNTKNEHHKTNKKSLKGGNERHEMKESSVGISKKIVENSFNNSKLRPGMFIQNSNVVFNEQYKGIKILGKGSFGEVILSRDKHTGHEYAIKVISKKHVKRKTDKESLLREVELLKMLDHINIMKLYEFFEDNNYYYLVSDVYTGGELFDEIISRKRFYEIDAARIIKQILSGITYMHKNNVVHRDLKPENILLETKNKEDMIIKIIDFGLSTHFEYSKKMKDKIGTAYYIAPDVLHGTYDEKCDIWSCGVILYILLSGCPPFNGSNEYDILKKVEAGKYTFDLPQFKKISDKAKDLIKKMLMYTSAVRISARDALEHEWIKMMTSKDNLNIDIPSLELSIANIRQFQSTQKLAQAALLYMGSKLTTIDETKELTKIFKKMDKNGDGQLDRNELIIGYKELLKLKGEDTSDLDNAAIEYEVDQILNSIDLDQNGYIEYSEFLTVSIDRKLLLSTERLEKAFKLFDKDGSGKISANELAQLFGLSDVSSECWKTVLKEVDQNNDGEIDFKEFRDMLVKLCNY

For `c1cc(-c2ccc(CNCc3ccsc3)cc2)cc(-c2nc3ccccc3[nH]2)c1`, the growth inhibition was 82% (active) in test [1] and 101% (active) in test [4]. In addition, the values for the inhibition in test [2] and in test [3] were 46% and 2%, respectively. Also, the outcome in test [5], in test [6], in test [7] and in test [8] was inactive.

For the compound `CCC(=O)c1cc(C(=O)NCCc2cccc(OC)c2)ccc1OC`, the results for the growth inhibition in test [1] and in test [4] were 12% and 83% (active), respectively. The inhibition in test [2] is -7%; in test [3], -2%. Moreover, the result in test [5], in test [6], in test [7] and in test [8] was inactive.

On to `CCNC(=O)Nc1ccc(N(C)c2ccnc(NC3CC3)n2)cc1`, for which the growth inhibition in test [1] is 80% (active); in test [4] it was 100% (active). The figures for the inhibition in test [2] and in test [3] were 21% and -5%, respectively. Further, the result in test [5], in test [6], in test [7] and in test [8] was inactive.

With `CCNc1cc(C)nc(Nc2ccc(C)cc2)n1`, the figures for the growth inhibition in test [1] and in test [4] were 85% (active) and 102% (active), respectively. Further, the inhibition was 12% in test [2] and 3% in test [3]. Moreover, the outcome in test [5], in test [6], in test [7] and in test [8] was inactive.

`Cc1noc(C)c1-c1cccc(C(=O)NC2CCN(CCNC(=O)C(c3ccccc3)c3ccccc3)CC2)c1`: the results for the growth inhibition in test [1] and in test [4] were 74% (active) and 85% (active), respectively. Also, the inhibition in test [2] is 27%; in test [3] it was 5%. In addition, the result in test [5], in test [6], in test [7] and in test [8] was inactive.

`Nc1ccnc(N2CCC(CCOc3ccnc4cc(Cl)ccc34)CC2)c1`: the growth inhibition is 99% (active) in test [1] and 100% (active) in test [4]. The inhibition in test [2] was 34%; in test [3], 4%. Further, the result in test [5], in test [6], in test [7] and in test [8] was inactive.

`COc1ccc2c(NN=Cc3ccccc3[N+](=O)[O-])cc(C)nc2c1`: the growth inhibition in test [1] was 100% (active); in test [4], 101% (active). Besides, the inhibition in test [2] was 14%; in test [3], -4%. In addition, the result in test [5], in test [6], in test [7] and in test [8] was inactive.

For the compound `Cn1cc(CN2CCC(OC(c3ccccc3)c3ccc(Cl)cc3)CC2)cn1` (centres undefined), the growth inhibition in test [1] is 61% (active); in test [4] it was 94% (active). Further, the inhibition is 39% in test [2] and 5% in test [3]. The result in test [5], in test [6], in test [7] and in test [8] was inactive.

On to `Cc1[nH]nc2ccc(-c3cc(OC[C@@H](N)Cc4ccccc4)cnc3-c3ccccc3OCc3cccc(F)c3)cc12`, for which the growth inhibition in test [1] and in test [4] was 91% (active) throughout. Besides, the inhibition in test [2] was 55% (active); in test [3] it was -2%. The outcome in test [5], in test [6], in test [7] and in test [8] was inactive.

For the compound `CN(C)c1ccc(NC2=NC(C)(C)N=C(N)N2)cc1`, the growth inhibition in test [1] was 5%; in test [4] it was 95% (active). Also, the figures for the inhibition in test [2] and in test [3] were -1% and -4%, respectively. Also, the result in test [5], in test [6], in test [7] and in test [8] was inactive.

Consider `CCOc1ccc(C2CCN(CCN3CCC(NC(=O)c4ccc(-c5ccc(C(F)(F)F)cc5)cc4)CC3)CC2)c(OCC2CC2)c1`, for which the growth inhibition is 65% (active) in test [1] and 99% (active) in test [4]. Moreover, the inhibition in test [2] is 13%; in test [3], -9%. Further, the result in test [5], in test [6], in test [7] and in test [8] was inactive.

`Cc1ccccc1C1CCN(C2CCC(NC(=O)/C=C/c3c[nH]c4ccccc34)CC2)CC1` (centres undefined): the growth inhibition is 51% (active) in test [1] and 100% (active) in test [4]. Also, the inhibition in test [2] was 30%; in test [3], 2%. Also, the result in test [5], in test [6], in test [7] and in test [8] was inactive.

On to `O=C(NCCc1cccc(Cl)c1Cl)c1cnc(N2CCN(c3ccncc3)CC2)c(Cl)c1`, for which the growth inhibition in test [1] was 99% (active); in test [4], 100% (active). Also, the inhibition in test [2] was 47%; in test [3], 0%. The result in test [5], in test [6], in test [7] and in test [8] was inactive.

As for `Nc1c(Cl)cc(C(O)CNCCCCCOCCc2ccccc2)cc1C(F)(F)F` (centres undefined), the growth inhibition in test [1] is 96% (active); in test [4], 99% (active). The results for the inhibition in test [2] and in test [3] were 3% and 5%, respectively. The outcome in test [5], in test [6], in test [7] and in test [8] was inactive.

As for `O=C(Nc1ccc2c(c1)CNCC2)c1ccc(-c2ccc(Cl)cc2)cc1`, the growth inhibition in test [1] is 28%; in test [4], 96% (active). Further, the values for the inhibition in test [2] and in test [3] were 52% (active) and 6%, respectively. For the same compound, the result in test [5], in test [6], in test [7] and in test [8] was inactive.

Take `Cc1ccc(OCCCON2C(N)=NC(N)=NC2(C)C)cc1C`: the growth inhibition in test [1] was 94% (active); in test [4] it was 96% (active). In addition, the results for the inhibition in test [2] and in test [3] were 57% (active) and 0%, respectively. Further, the result in test [5], in test [6], in test [7] and in test [8] was inactive.

With `O=C(Nc1cccc(CN2CCCN(Cc3ccsc3)CC2)c1)c1ccc(Cl)c(Cl)c1`, the growth inhibition in test [1] is 20%; in test [4], 98% (active). Besides, the inhibition is 36% in test [2] and 4% in test [3]. For the same compound, the result in test [5], in test [6], in test [7] and in test [8] was inactive.

For `COc1ccc(-c2cc(C(=O)N[C@@H](Cc3ccccc3)C(=O)NCCN3CCCCC3)ccc2O)cc1`, the growth inhibition was -3% in test [1] and 96% (active) in test [4]. In addition, the inhibition was -3% in test [2] and 1% in test [3]. The result in test [5], in test [6], in test [7] and in test [8] was inactive.

The inhibition is the change of the read-out against control, counted positive when it falls.
